Results from PubChem BioAssay (EPA / NIEHS).
The source made the active and inactive calls. Rule for the calls: active = hit-call score of the fitted dose curve at least 0.9, where 1 is the maximum; inactive = score below 0.9.

What follows are compounds tested on Fatty Acid-Binding Protein 1 (FABP1), FABP1 (gene 2168) (assay: LTEA_HepaRG_FABP1: Life Technologies and Expression Analysis (LTEA) Assay for Fatty Acid-Binding Protein 1 (FABP1) using HepaRG (AID 2283494)). Conditions: mRNA level, 48 h; actives raise or lower the signal.
Procedure, shortened: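 Differentiated human HepaRG cells exposed 48 h in serum-free induction medium to eight half-log concentrations up to 100 uM (0.5% DMSO), duplicate. FABP1 mRNA by qRT-PCR, normalised to ACTB, GAPDH, POLR2A; bidirectional fitting against DMSO.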

SMILES | outcome
Cc1ccc([N+](=O)[O-])cc1N | inactive
Nc1ccc(C(=O)O)cc1 | inactive
C1CNCCN1 | inactive

These compounds were tested on Cytochrome P450 4A22 (Homo sapiens) (UniProt Q5TCH4) (assay: LTEA_HepaRG_CYP4A22: Life Technologies and Expression Analysis (LTEA) Assay for Cytochrome P450 4A22 (CYP4A22) using HepaRG (AID 2283495)). Conditions: mRNA level, 48 h; actives raise or lower the signal.
Procedure, shortened: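 HepaRG, 48 h post-plating -> serum-free induction medium; dosed 48 h, duplicate, 8 conc. (100 uM top, half-log), 0.5% DMSO. Readout: CYP4A22 mRNA by qRT-PCR, ACTB/GAPDH/POLR2A normalization; gain/loss fit relative to DMSO.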

SMILES | outcome
Cc1ccc([N+](=O)[O-])cc1N | inactive
Nc1ccc(C(=O)O)cc1 | inactive
C1CNCCN1 | inactive

These compounds were tested on Cytochrome P450 7A1 (Homo sapiens) (UniProt P22680) (assay: LTEA_HepaRG_CYP7A1: Life Technologies and Expression Analysis (LTEA) Assay for Cytochrome P450 7A1 (CYP7A1) using HepaRG (AID 2283496)). Conditions: mRNA level, 48 h; actives raise or lower the signal.
Procedure, shortened: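 Gene expression endpoint in human HepaRG liver cells treated for 48 h with test chemicals (up to 100 uM, 0.5% DMSO). Values come from bidirectional concentration-response fitting versus DMSO.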

SMILES | outcome
Cc1ccc([N+](=O)[O-])cc1N | inactive
Nc1ccc(C(=O)O)cc1 | inactive
C1CNCCN1 | inactive

Each compound was assayed on Glutathione S-Transferase (GSTA2), GSTA2 (gene 2939) (assay: LTEA_HepaRG_GSTA2: Life Technologies and Expression Analysis (LTEA) Assay for Glutathione S-Transferase (GSTA2) using HepaRG (AID 2283497)). Conditions: mRNA level, 48 h; actives raise or lower the signal.
Procedure, shortened: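 Differentiated human HepaRG cells were exposed in duplicate for 48 h in serum-free induction medium, 8 points from 100 uM top in half-log steps, 0.5% DMSO. GSTA2 mRNA was measured by TaqMan qRT-PCR, normalized to ACTB, GAPDH and POLR2A; bidirectional fit versus DMSO.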

SMILES | outcome
Cc1ccc([N+](=O)[O-])cc1N | inactive
Nc1ccc(C(=O)O)cc1 | inactive
C1CNCCN1 | inactive

The compounds below were run on Glutamate-cysteine ligase catalytic (GCLC), GCLC (gene 2729) (assay: LTEA_HepaRG_GCLC: Life Technologies and Expression Analysis (LTEA) Assay for Glutamate-cysteine ligase catalytic (GCLC) using HepaRG (AID 2283498)). Conditions: mRNA level, 48 h; actives raise or lower the signal.
Procedure, shortened: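 Differentiated HepaRG cells exposed 48 h in serum-free induction medium, eight-point half-log series topping at 100 uM in 0.5% DMSO, duplicates. GCLC mRNA by qRT-PCR normalized to ACTB, GAPDH and POLR2A, fitted bidirectionally versus DMSO.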

SMILES | outcome
Cc1ccc([N+](=O)[O-])cc1N | inactive
Nc1ccc(C(=O)O)cc1 | inactive
C1CNCCN1 | inactive

These compounds were tested on growth arrest and DNA damage 45 (GADD45G), GADD45G (gene 10912) (assay: LTEA_HepaRG_GADD45G: Life Technologies and Expression Analysis (LTEA) Assay for growth arrest and DNA damage 45 (GADD45G) using HepaRG (AID 2283499)). Conditions: mRNA level, 48 h; actives raise or lower the signal.
Procedure, shortened: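 HepaRG, 48 h exposure, top 100 uM, half-log 8-point series, 0.5% DMSO vehicle, duplicates. Readout: GADD45G transcript by qRT-PCR (Fluidigm array), housekeeping-normalised (ACTB/GAPDH/POLR2A). Bidirectional curve fit vs DMSO baseline.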

SMILES | outcome
Cc1ccc([N+](=O)[O-])cc1N | inactive
Nc1ccc(C(=O)O)cc1 | inactive
C1CNCCN1 | inactive

What follows are compounds tested on Glutamate-cysteine ligase regulatory (GCLM), GCLM (gene 2730) (assay: LTEA_HepaRG_GCLM: Life Technologies and Expression Analysis (LTEA) Assay for Glutamate-cysteine ligase regulatory (GCLM) using HepaRG (AID 2283500)). Conditions: mRNA level, 48 h; actives raise or lower the signal.
Procedure, shortened: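 Human liver HepaRG cultures receive test chemicals for 48 hours at up to 100 uM in 0.5% DMSO. GCLM expression is measured by qRT-PCR and analysed for increases or decreases against vehicle.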

SMILES | outcome
Cc1ccc([N+](=O)[O-])cc1N | inactive
Nc1ccc(C(=O)O)cc1 | inactive
C1CNCCN1 | inactive

These compounds were tested on Glutathione S-transferase M3 (GSTM3), GSTM3 (gene 2947) (assay: LTEA_HepaRG_GSTM3: Life Technologies and Expression Analysis (LTEA) Assay for Glutathione S-transferase M3 (GSTM3) using HepaRG (AID 2283501)). Conditions: mRNA level, 48 h; actives raise or lower the signal.
Procedure, shortened: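 qRT-PCR read-out of GSTM3 transcript, normalized to three housekeeping genes, from human HepaRG cells after 48 h chemical exposure. Eight-point half-log series, top 100 uM, 0.5% DMSO vehicle; gain or loss fitted relative to DMSO baseline.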

SMILES | outcome
Cc1ccc([N+](=O)[O-])cc1N | inactive
Nc1ccc(C(=O)O)cc1 | inactive
C1CNCCN1 | inactive

What follows are compounds tested on Heat shock 70 kDa protein 1 (HSPA1A), gene 3303 (assay: LTEA_HepaRG_HSPA1A: Life Technologies and Expression Analysis (LTEA) Assay for Heat shock 70 kDa protein 1 (HSPA1A) using HepaRG (AID 2283502)). Conditions: mRNA level, 48 h; actives raise or lower the signal.
Procedure, shortened: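 HSPA1A induction in human HepaRG liver cells is measured after 48 h of chemical treatment (100 uM maximum, 0.5% DMSO vehicle). Expression comes from qRT-PCR normalized to endogenous controls.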

SMILES | outcome
Cc1ccc([N+](=O)[O-])cc1N | inactive
Nc1ccc(C(=O)O)cc1 | inactive
C1CNCCN1 | inactive

These compounds were tested on Hypoxia-inducible factor 1-alpha (Homo sapiens) (UniProt Q16665) (assay: LTEA_HepaRG_HIF1A: Life Technologies and Expression Analysis (LTEA) Assay for Hypoxia-inducible factor 1 (HIF1A) Trancription factor using HepaRG (AID 2283503;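 note: HIF1A transcript by TaqMan qRT-PCR normalized to ACTB GAPDH and POLR2A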)). Conditions: mRNA level, 48 h; actives raise or lower the signal.
Chain of Hypoxia-inducible factor 1-alpha (Homo sapiens) (Q16665 whole entry, looked up): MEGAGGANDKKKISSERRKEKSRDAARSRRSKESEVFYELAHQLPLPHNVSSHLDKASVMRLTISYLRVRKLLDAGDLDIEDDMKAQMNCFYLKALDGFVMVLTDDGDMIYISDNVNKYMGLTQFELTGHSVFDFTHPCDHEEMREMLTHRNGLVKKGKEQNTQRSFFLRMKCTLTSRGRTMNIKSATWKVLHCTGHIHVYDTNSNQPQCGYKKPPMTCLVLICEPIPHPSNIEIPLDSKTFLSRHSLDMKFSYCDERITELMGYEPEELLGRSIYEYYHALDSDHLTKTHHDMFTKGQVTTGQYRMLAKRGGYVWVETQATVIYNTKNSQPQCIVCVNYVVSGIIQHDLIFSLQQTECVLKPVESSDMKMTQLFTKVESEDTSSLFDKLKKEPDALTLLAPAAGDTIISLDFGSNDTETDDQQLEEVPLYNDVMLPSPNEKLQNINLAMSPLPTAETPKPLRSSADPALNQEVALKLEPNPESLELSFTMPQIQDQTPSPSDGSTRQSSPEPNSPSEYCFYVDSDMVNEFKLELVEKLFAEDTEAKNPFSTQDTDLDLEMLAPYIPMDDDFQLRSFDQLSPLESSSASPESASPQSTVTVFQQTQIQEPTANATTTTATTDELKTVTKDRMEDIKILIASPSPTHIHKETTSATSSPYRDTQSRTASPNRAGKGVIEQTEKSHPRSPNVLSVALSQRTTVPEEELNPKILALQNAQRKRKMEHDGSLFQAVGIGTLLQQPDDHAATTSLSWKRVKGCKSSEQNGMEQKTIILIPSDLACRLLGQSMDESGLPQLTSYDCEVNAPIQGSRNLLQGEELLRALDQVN
Procedure, shortened: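 HepaRG, 48 h exposure, 8-pt half-log series from 100 uM, 0.5% DMSO vehicle, duplicates. Readout: HIF1A transcript by qRT-PCR (Fluidigm array), housekeeping-normalised. Bidirectional curve fit vs DMSO baseline.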

SMILES | outcome
Cc1ccc([N+](=O)[O-])cc1N | inactive
Nc1ccc(C(=O)O)cc1 | inactive
C1CNCCN1 | inactive

What follows are compounds tested on 3-Hydroxy-3-Methylglutaryl-CoA Synthase 2 (HMGCS2), HMGCS2 (gene 3158) (assay: LTEA_HepaRG_HMGCS2: Life Technologies and Expression Analysis (LTEA) Assay for 3-Hydroxy-3-Methylglutaryl-CoA Synthase 2 (HMGCS2) using HepaRG (AID 2283504)). Conditions: mRNA level, 48 h; actives raise or lower the signal.
Procedure, shortened: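 qRT-PCR read-out of HMGCS2 transcript, normalised to three housekeeping genes, in HepaRG cells after 48 h chemical exposure. Eight-point curves from 100 uM, half-log dilutions, 0.5% DMSO vehicle; gain or loss fitted relative to DMSO baseline.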

SMILES | outcome
Cc1ccc([N+](=O)[O-])cc1N | inactive
Nc1ccc(C(=O)O)cc1 | inactive
C1CNCCN1 | inactive

The compounds below were run on HGF (gene 3082) (assay: LTEA_HepaRG_HGF: Life Technologies and Expression Analysis (LTEA) Assay for Hepatocyte Growth Facto (HGF) using HepaRG (AID 2283505)). Conditions: mRNA level, 48 h; actives raise or lower the signal.
Procedure, shortened: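 HepaRG, 48 h dosing, 8-pt half-log series from 100 uM in 0.5% DMSO, duplicates. Readout: TaqMan qRT-PCR of HGF mRNA, housekeeping-normalized; bidirectional curve fit vs DMSO baseline.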

SMILES | outcome
Cc1ccc([N+](=O)[O-])cc1N | inactive
Nc1ccc(C(=O)O)cc1 | inactive
C1CNCCN1 | inactive

The compounds below were run on Insulin Like Growth Factor 1 (IGF1), IGF1 (gene 3479) (assay: LTEA_HepaRG_IGF1: Life Technologies and Expression Analysis (LTEA) Assay for Insulin Like Growth Factor 1 (IGF1) using HepaRG (AID 2283506)). Conditions: mRNA level, 48 h; actives raise or lower the signal.
Procedure, shortened: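 Using human HepaRG liver cells, IGF1 transcript induction or suppression is measured 48 h after dosing across eight concentrations capped at 100 uM. Values derive from bidirectional concentration-response fitting with DMSO as baseline.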

SMILES | outcome
Cc1ccc([N+](=O)[O-])cc1N | inactive
Nc1ccc(C(=O)O)cc1 | inactive
C1CNCCN1 | inactive

Each compound was assayed on Intercellular Adhesion Molecule 1 (ICAM1), ICAM1 (gene 3383) (assay: LTEA_HepaRG_ICAM1: Life Technologies and Expression Analysis (LTEA) Assay for Intercellular Adhesion Molecule 1 (ICAM1) using HepaRG (AID 2283507)). Conditions: mRNA level, 48 h; actives raise or lower the signal.
Procedure, shortened: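 HepaRG, 48 h exposure, 8-pt half-log series from 100 uM, 0.5% DMSO vehicle, duplicates. Readout: TaqMan qRT-PCR mRNA, housekeeping-normalized (ACTB/GAPDH/POLR2A). Bidirectional curve fit vs DMSO baseline.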

SMILES | outcome
Cc1ccc([N+](=O)[O-])cc1N | inactive
Nc1ccc(C(=O)O)cc1 | inactive
C1CNCCN1 | inactive

Each compound was assayed on Insulin-like growth factor-binding protein 1 (IGFBP1), IGFBP1 (gene 3484) (assay: LTEA_HepaRG_IGFBP1: Life Technologies and Expression Analysis (LTEA) Assay for Insulin-like growth factor-binding protein 1 (IGFBP1) using HepaRG (AID 2283508)). Conditions: mRNA level, 48 h; actives raise or lower the signal.
Procedure, shortened: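 qRT-PCR mRNA read-out (TaqMan, Fluidigm array), normalised to three housekeeping genes; HepaRG cells, 48 h exposure, 8-pt half-log series from 100 uM, 0.5% DMSO vehicle; bidirectional curve fit vs DMSO baseline.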

SMILES | outcome
Cc1ccc([N+](=O)[O-])cc1N | inactive
Nc1ccc(C(=O)O)cc1 | inactive
C1CNCCN1 | inactive

These compounds were tested on Interleukin 6 (IL6), IL6 (gene 3569) (assay: LTEA_HepaRG_IL6: Life Technologies and Expression Analysis (LTEA) Assay for Interleukin 6 (IL6) using HepaRG (AID 2283509)). Conditions: mRNA level, 48 h; actives raise or lower the signal.
Procedure, shortened: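 HepaRG cells exposed in duplicate for 48 h to eight half-log concentrations, top 100 uM, in 0.5% DMSO serum-free induction medium. mRNA measured by qRT-PCR, normalized to ACTB, GAPDH and POLR2A. Bidirectional fit versus DMSO.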

SMILES | outcome
Cc1ccc([N+](=O)[O-])cc1N | inactive
Nc1ccc(C(=O)O)cc1 | inactive
C1CNCCN1 | inactive

What follows are compounds tested on Interleukin 6 Receptor (IL6R), IL6R (gene 3570) (assay: LTEA_HepaRG_IL6R: Life Technologies and Expression Analysis (LTEA) Assay for Interleukin 6 Receptor (IL6R) using HepaRG (AID 2283510)). Conditions: mRNA level, 48 h; actives raise or lower the signal.
Procedure, shortened: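 Concentration-response in human liver HepaRG cells: eight concentrations from 100 uM downward by half-logs, 48 h exposure, 0.5% DMSO vehicle. IL6R mRNA change measured by qRT-PCR and fitted in both directions relative to vehicle.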

SMILES | outcome
Cc1ccc([N+](=O)[O-])cc1N | inactive
Nc1ccc(C(=O)O)cc1 | inactive
C1CNCCN1 | inactive

Each compound was assayed on Potassium channel subfamily K member 1 (KCNK1), KCNK1 (gene 3775) (assay: LTEA_HepaRG_KCNK1: Life Technologies and Expression Analysis (LTEA) Assay for Potassium channel subfamily K member 1 (KCNK1) using HepaRG (AID 2283511)). Conditions: mRNA level, 48 h; actives raise or lower the signal.
Procedure, shortened: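 Differentiated HepaRG cells, 48 h exposure in serum-free induction medium with 0.5% DMSO; 8 concentrations, half-log from 100 uM, duplicate. KCNK1 mRNA by qRT-PCR, normalized to ACTB, GAPDH, POLR2A; bidirectional fit vs DMSO.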

SMILES | outcome
Cc1ccc([N+](=O)[O-])cc1N | inactive
Nc1ccc(C(=O)O)cc1 | inactive
C1CNCCN1 | inactive
